28 compounds from PubChem BioAssay (NCATS) can be followed below.

Structures are written as SMILES. Values without a mark were called inactive. Records with an inconclusive call do not appear. Calls of active or inactive are those of the source. The call rests on the fitted dose curve; in most records, active means well fitted inhibition curve with a large enough effect; inconclusive means small, poorly fitted or top-dose-only effect; inactive means no such curve, though single readings can be large or run the other way.

One assay is described as follows: qHTS assay for measurement of the activity of small molecule inhibitors on Zika virus induced Caspase-3 activity in human astrocytoma cells (AID 1224859).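 Further: plate controls were ZIKV-infected untreated cells for no effect and uninfected cells for full effect.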 The note with it: SNB-19 ZIKV-induced caspase-3/7, luminescence, 6 h; series mostly up to 45.7 µM; activity change, negative = inhibition: at the top concentration. Summed up:
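Luminescence read-out (Caspase-Glo 3/7, 30 min RT) of caspase activity in SNB-19 cells infected 6 h with ZIKV, 2 FFU/cell, after 1 h compound pretreatment; % inhibition from induction normalised to uninfected (0%) and infected (100%) wells.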
For `Cc1cnc(C(=O)NCCc2ccc(S(=O)(=O)NC(=O)NC3CCCCC3)cc2)cn1`, the Potency entry is “inactive”.
Consider `O=C(C1CCCCC1)N1CC(=O)N2CCc3ccccc3C2C1` (stereo unspecified), for which the Potency result is “inactive”.
With `CC1(CN2CCC(n3c(=O)[nH]c4ccccc43)CC2)OCc2ccccc2-n2cccc21` (stereo unspecified), the Potency entry was “inactive”.
Still for that read-out and setting: in the case of `CN1C(C(=O)Nc2ccccn2)=C(O)c2ccccc2S1(=O)=O` it was “inactive”.
Turning to `Cc1cc(C(C)(C)C)c(O)c(C)c1CC1=NCCN1`, the Potency entry was “inactive”.
Consider `CC(=O)OCC(CCn1cnc2cnc(N)nc21)COC(C)=O`, for which the Potency entry is “inactive”.
Still for that read-out and setting: in the case of `Cc1cn([C@H]2C[C@H](N=[N+]=[N-])[C@@H](CO)O2)c(=O)[nH]c1=O` it was “inactive”; in that of `CN1C2CCC1CC(OC(=O)C(CO)c1ccccc1)C2` (stereo unspecified), “inactive”.
The same measure, in the same setting: the value for `CCCCc1oc2ccccc2c1C(=O)c1cc(I)c(OCCN(CC)CC)c(I)c1` was “inactive”; that for `COc1cc2nc(N(C)CCCNC(=O)C3CCCO3)nc(N)c2cc1OC` (stereo unspecified) was “inactive”.
On the same count and under the same terms, the value for `COc1cc2nc(N3CCN(C(=O)c4ccco4)CC3)nc(N)c2cc1OC` was “inactive”.

A short description of a further assay: qHTS Screen of the MIPE 4.0 Collection Against Ewings Sarcoma (RDES) (AID 1259252). Further: nearly all actives have a fitted effect of over 35% in size. Further: potency means the concentration at half of the fitted maximal effect.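 On viability (percent of control): 100% = DMSO-treated cells and 0% = medium-only wells without cells.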 The note with it: RD-ES Ewing sarcoma viability, CellTiter-Glo, 48 h; series mostly up to 45.8 µM; viability (percent of control): at the top concentration. The essentials: (§1)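 After a 4 h attachment period in RPMI/5% FBS, cells were pin-dosed with test compounds; DMSO served as negative and 9.2 uM bortezomib (final) as positive control. Luminescent CellTiter-Glo signal at 48 h defined viability.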
On to `Nc1nc2c(ncn2COC(CO)CO)c(=O)[nH]1`, for which the Potency was 26.4 µM (active).
For the compound `NCCc1cnc[nH]1`, the Potency is 5.9 µM (active).
As for `CN1CCN(C2=Nc3cc(Cl)ccc3Nc3ccccc32)CC1`, the “viability (percent of control)” value was 95.5%.
On the same count and under the same terms, in the case of `CC(C)(C)C(=O)Oc1ccc(S(=O)(=O)Nc2ccccc2C(=O)NCC(=O)O)cc1` it was 118%.
Regarding `CN(Cc1cnc2nc(N)nc(N)c2n1)c1ccc(C(=O)N[C@@H](CCC(=O)O)C(=O)O)cc1`, the Potency is 0.0332 µM (active).
As for `CC1(CN2CCC(n3c(=O)[nH]c4ccccc43)CC2)OCc2ccccc2-n2cccc21` (stereo unspecified), the Potency is 16.6 µM (active).
Take `Fc1ccc([C@@H]2CCNC[C@H]2COc2ccc3c(c2)OCO3)cc1`: the “viability (percent of control)” value is 104%.
On to `CCOC(=O)C(C)(C)Oc1ccc(Cl)cc1`, for which the “viability (percent of control)” value was 130%.
For the compound `O=c1[nH]cc(F)c(=O)[nH]1`, the Potency is 5.26 µM (active).
As to `CC(=O)OCC(CCn1cnc2cnc(N)nc21)COC(C)=O`, the “viability (percent of control)” value was 114%.
On to `Cc1cn([C@H]2C[C@H](N=[N+]=[N-])[C@@H](CO)O2)c(=O)[nH]c1=O`, for which the “viability (percent of control)” value was 109%.
Consider `O=C(c1ccc(OCCN2CCCCC2)cc1)c1c(-c2ccc(O)cc2)sc2cc(O)ccc12`, for which the Potency is 2.35 µM (active).
As for `NC(=O)NO`, the Potency was 20.9 µM (active).
The same measure, in the same setting: the value for `CCCCc1oc2ccccc2c1C(=O)c1cc(I)c(OCCN(CC)CC)c(I)c1` was 8.33 µM (active).
`COc1cc2nc(N(C)CCCNC(=O)C3CCCO3)nc(N)c2cc1OC` (stereo unspecified): the “viability (percent of control)” value was 105%.
Regarding `CC(C)Cc1ccc(C(C)C(=O)O)cc1` (stereo unspecified), the “viability (percent of control)” value was 119% [at 23.2 µM].
As to `Cc1ccccc1N1C(=O)c2cc(S(N)(=O)=O)c(Cl)cc2NC1C` (stereo unspecified), the “viability (percent of control)” value was 133%.
Same read-out and setting: in the case of `CN(C)c1nc(N(C)C)nc(N(C)C)n1` it was 112%.

Another assay in a line: qHTS Screen of the MIPE 4.0 Collection Against Ewings Sarcoma (TC71) (AID 1259253). Further: nearly all actives have a fitted effect of over 40% in size. Further: potency means the concentration at half of the fitted maximal effect.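 On viability (% of DMSO): 100% = DMSO-treated cells and 0% = medium-only wells without cells.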 The conditions noted are these: TC71 Ewing sarcoma viability, CellTiter-Glo, 48 h; series mostly up to 45.8 µM; viability (% of DMSO): at the top concentration. The essentials:
as §1
Take `CCCNCC(O)COc1ccccc1C(=O)CCc1ccccc1` (stereo unspecified): the Potency is 14.8 µM (active).
Turning to `NC12CC3CC(CC(C3)C1)C2`, the Potency was 26.4 µM (active).
With `Nc1nc2c(ncn2COC(CO)CO)c(=O)[nH]1`, the Potency is 23.5 µM (active).
With `CC(C)(C)C(=O)Oc1ccc(S(=O)(=O)Nc2ccccc2C(=O)NCC(=O)O)cc1`, the “viability (% of DMSO)” value is 132%.
Consider `CN(Cc1cnc2nc(N)nc(N)c2n1)c1ccc(C(=O)N[C@@H](CCC(=O)O)C(=O)O)cc1`, for which the Potency was 0.0148 µM (active).
In the case of `CC1(CN2CCC(n3c(=O)[nH]c4ccccc43)CC2)OCc2ccccc2-n2cccc21` (stereo unspecified), the Potency was 16.6 µM (active).
Regarding `Fc1ccc([C@@H]2CCNC[C@H]2COc2ccc3c(c2)OCO3)cc1`, the Potency was 18.7 µM (active).
`CCOC(=O)C(C)(C)Oc1ccc(Cl)cc1`: the “viability (% of DMSO)” value was 130%.
As to `CC(=O)OCC(CCn1cnc2cnc(N)nc21)COC(C)=O`, the “viability (% of DMSO)” value was 121%.
As for `Cc1cn([C@H]2C[C@H](N=[N+]=[N-])[C@@H](CO)O2)c(=O)[nH]c1=O`, the “viability (% of DMSO)” value is 123%.
With `O=C(c1ccc(OCCN2CCCCC2)cc1)c1c(-c2ccc(O)cc2)sc2cc(O)ccc12`, the Potency is 7.43 µM (active).
Regarding `NC(=O)NO`, the Potency is 5.9 µM (active).
As to `CCCCc1oc2ccccc2c1C(=O)c1cc(I)c(OCCN(CC)CC)c(I)c1`, the Potency was 8.33 µM (active).
Consider `COc1cc2nc(N(C)CCCNC(=O)C3CCCO3)nc(N)c2cc1OC` (stereo unspecified), for which the “viability (% of DMSO)” value was 97.9%.
Consider `CC(C)Cc1ccc(C(C)C(=O)O)cc1` (stereo unspecified), for which the “viability (% of DMSO)” value was 129% [at 23.2 µM].
For the compound `Cc1ccccc1N1C(=O)c2cc(S(N)(=O)=O)c(Cl)cc2NC1C` (stereo unspecified), the “viability (% of DMSO)” value is 129%.
Take `CS(=O)(=O)Nc1ccc([N+](=O)[O-])cc1Oc1ccccc1`: the Potency is 16.6 µM (active).
As for `OCCN(CCO)c1nc(N2CCCCC2)c2nc(N(CCO)CCO)nc(N3CCCCC3)c2n1`, the Potency was 20.9 µM (active).

Another assay is described as follows: qHTS Screen of the MIPE 4.0 Collection Against Ewings Sarcoma (EW8) (AID 1259255). Further: nearly all actives have a fitted effect of over 35% in size. Further: potency means the concentration at half of the fitted maximal effect.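 On viability: 100% = DMSO-treated cells and 0% = medium-only wells without cells.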 The conditions noted are these: EW8 Ewing sarcoma viability, CellTiter-Glo, 48 h; series mostly up to 45.8 µM; viability: at the top concentration. The essentials: as §1
As for `CCCNCC(O)COc1ccccc1C(=O)CCc1ccccc1` (stereo unspecified), the Potency is 20.9 µM (active).
Turning to `CC(C)(C)C(=O)Oc1ccc(S(=O)(=O)Nc2ccccc2C(=O)NCC(=O)O)cc1`, the “viability” value is 130%.
In the case of `CN(Cc1cnc2nc(N)nc(N)c2n1)c1ccc(C(=O)N[C@@H](CCC(=O)O)C(=O)O)cc1`, the Potency was 0.0264 µM (active).
Turning to `CC(=O)OCC(CCn1cnc2cnc(N)nc21)COC(C)=O`, the “viability” value was 110%.
As for `Cc1cn([C@H]2C[C@H](N=[N+]=[N-])[C@@H](CO)O2)c(=O)[nH]c1=O`, the “viability” value was 108%.
With `CCCCc1oc2ccccc2c1C(=O)c1cc(I)c(OCCN(CC)CC)c(I)c1`, the Potency was 9.35 µM (active).
As to `COc1cc2nc(N(C)CCCNC(=O)C3CCCO3)nc(N)c2cc1OC` (stereo unspecified), the “viability” value is 112%.
Consider `Cc1ccccc1N1C(=O)c2cc(S(N)(=O)=O)c(Cl)cc2NC1C` (stereo unspecified), for which the “viability” value is 124%.
Consider `CN(C)c1nc(N(C)C)nc(N(C)C)n1`, for which the “viability” value is 101%.
